Laboratory results from PubChem BioAssay (Tox21).
Values joined by “and” are separate entries in the source; they are usually repeats but may differ in a detail not shown here. Identical values can stand only once. Inconclusive results are not listed. Where a call stands in place of a potency, no number is given. Some structures have more than one record in an assay (separate samples or runs), and their calls can disagree. Active and inactive are the calls of the source. The call rests on the fitted dose curve; in most records, active means well fitted curve in the direction sought with a large enough effect in the repeat runs; inconclusive means weak or mixed curves; inactive means no such curve, though single readings can be large; an effect the other way counts as inactive or inconclusive.

Key:
[1] = qHTS RealTime-Glo MT Cell Viability Assay in HEK293 cells - 16 hour (AID 1224872); settings: RealTime-Glo luminescence; series mostly up to 76.8 µM; further: top concentration of the series differs between compounds; nearly all actives have a fitted effect of over 50% in size
Summary of the method: (§1)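 Tox21 10K qHTS, HEK293, 600 cells/well, RealTime-Glo reagent co-dispensed with cells; 5 h preincubation, compound by pintool, 37 C, luminescence at 0–40 h.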

[2] = qHTS RealTime-Glo MT Cell Viability Assay in HepG2 cells - 8 hour (AID 1224873); settings: RealTime-Glo luminescence; series mostly up to 76.8 µM; further: nearly all actives have a fitted effect of over 55% in size
Summary of the method: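 Real-time viability: cells seeded at 600 per well together with NanoLuc and cell-permeant prosubstrate, compounds added after 5 h incubation. Luminescence tracked at 0, 8, 16, 24, 32 and 40 h of exposure.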

[3] = A CellTox Green Cytotoxicity Assay to monitor cytotoxicity in HEK293 cells - 24 hour (AID 1224875); settings: CellTox Green fluorescence; series mostly up to 76.8 µM; further: nearly all actives have a fitted effect of over 45% in size
Summary of the method: (§2)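 Fluorescence intensity, read at 0, 8, 16, 24, 32 and 40 h of compound treatment, reflected dye binding to DNA of dead HEK293 cells; compounds (23 nL, DMSO) were added 5 h after plating cells with reagent.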

[4] = A CellTox Green Cytotoxicity Assay to monitor cytotoxicity in HepG2 cells - 16 hour (AID 1224876); settings: CellTox Green fluorescence; series mostly up to 76.8 µM; further: nearly all actives have a fitted effect of over 45% in size; further: potency means the concentration at half of the fitted maximal effect
Summary of the method: (§3)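 Using 1536-well format, dye-containing HepG2 suspension was seeded, allowed 5 h at 37 C/5% CO2, dosed by pintool with compounds, positive and negative controls, and imaged for fluorescence across 40 h.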

[5] = qHTS RealTime-Glo MT Cell Viability Assay in HepG2 cells - 32 hour (AID 1224877); settings: RealTime-Glo luminescence; series mostly up to 76.8 µM; further: nearly all actives have a fitted effect of over 55% in size
Summary of the method: (§4)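 Cells + NanoLuc/prosubstrate dispensed (600 cells/well) → 5 h at 37 C/5% CO2 → compounds in DMSO transferred → 40 h incubation at 37 C, luminescence read at 0, 8, 16, 24, 32, 40 h.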

[6] = A CellTox Green Cytotoxicity Assay to monitor cytotoxicity in HepG2 cells - 24 hour (AID 1224878); settings: CellTox Green fluorescence; series mostly up to 76.8 µM; further: nearly all actives have a fitted effect of over 45% in size; further: potency means the concentration at half of the fitted maximal effect
Summary of the method: as §3

[7] = qHTS RealTime-Glo MT Cell Viability Assay in HEK293 cells - 0 hour (AID 1224880); settings: RealTime-Glo luminescence; series mostly up to 76.8 µM; further: nearly all actives have a fitted effect of over 45% in size; further: potency means the concentration at half of the fitted maximal effect
Summary of the method: (§5)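 Viable HEK293 cells reduce a cell-permeant prosubstrate; the product diffuses out and is consumed by NanoLuc in the medium to give light. Compounds went in after a 5 h incubation and plates were read over the treatment course.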

[8] = A CellTox Green Cytotoxicity Assay to monitor cytotoxicity in HEK293 cells - 32 hour (AID 1224881); settings: CellTox Green fluorescence; series mostly up to 76.8 µM; further: nearly all actives have a fitted effect of over 40% in size
Summary of the method: as §2

[9] = A CellTox Green Cytotoxicity Assay to monitor cytotoxicity in HepG2 cells - 0 hour (AID 1224882); settings: CellTox Green fluorescence; series mostly up to 76.8 µM; further: nearly all actives have a fitted effect of over 35% in size; further: potency means the concentration at half of the fitted maximal effect
Summary of the method: as §3

[10] = A CellTox Green Cytotoxicity Assay to monitor cytotoxicity in HepG2 cells - 32 hour (AID 1224883); settings: CellTox Green fluorescence; series mostly up to 76.8 µM; further: nearly all actives have a fitted effect of over 50% in size; further: potency means the concentration at half of the fitted maximal effect
Summary of the method: as §3

[11] = A CellTox Green Cytotoxicity Assay to monitor cytotoxicity in HEK293 cells - 8 hour (AID 1224884); settings: CellTox Green fluorescence; series mostly up to 76.8 µM; further: nearly all actives have a fitted effect of over 35% in size
Summary of the method: as §2

[12] = qHTS RealTime-Glo MT Cell Viability Assay in HepG2 cells - 16 hour (AID 1224885); settings: RealTime-Glo luminescence; series mostly up to 76.8 µM; further: nearly all actives have a fitted effect of over 50% in size
Summary of the method: as §4

[13] = qHTS RealTime-Glo MT Cell Viability Assay in HEK293 cells - 24 hour (AID 1224886); settings: RealTime-Glo luminescence; series mostly up to 76.8 µM; further: top concentration of the series differs between compounds; nearly all actives have a fitted effect of over 50% in size
Summary of the method: as §1

[14] = qHTS RealTime-Glo MT Cell Viability Assay in HEK293 cells - 8 hour (AID 1224887); settings: RealTime-Glo luminescence; series mostly up to 76.8 µM
Summary of the method: as §5

[15] = A CellTox Green Cytotoxicity Assay to monitor cytotoxicity in HEK293 cells - 16 hour (AID 1224888); settings: CellTox Green fluorescence; series mostly up to 76.8 µM; further: nearly all actives have a fitted effect of over 35% in size
Summary of the method: as §2

[16] = qHTS RealTime-Glo MT Cell Viability Assay in HepG2 cells - 0 hour (AID 1224889); settings: RealTime-Glo luminescence; series mostly up to 76.8 µM; further: nearly all actives have a fitted effect of over 50% in size; further: potency means the concentration at half of the fitted maximal effect
Summary of the method: as §4

[17] = A CellTox Green Cytotoxicity Assay to monitor cytotoxicity in HepG2 cells - 8 hour (AID 1224890); settings: CellTox Green fluorescence; series mostly up to 76.8 µM; further: nearly all actives have a fitted effect of over 45% in size; further: potency means the concentration at half of the fitted maximal effect
Summary of the method: as §3

[18] = qHTS assay to identify small molecule antagonists of the estrogen receptor alpha (ER-alpha) signaling pathway using the BG1 cell line in the presence of 0.1 nM 17-beta-estradiol - cell viability counter screen (AID 1259241); settings: VM7Luc4E2 (BG1) viability, CellTiter-Fluor protease, 22 h, 0.1 nM estradiol agonist added; series mostly up to 92.4 µM; further: nearly all actives have a fitted effect of over 40% in size; further: potency means the concentration at half of the fitted maximal effect
Summary of the method: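 Cytotoxicity counter-screen: live-cell protease activity measured by fluorescence (30 min reagent step) in the same wells. Cells were VM7Luc4E2 with endogenous ER-alpha and ERE-driven luciferase, treated 22 hr at 37C alongside 0.1 nM 17beta-estradiol final.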

[19] = A CellTox Green Cytotoxicity Assay to monitor cytotoxicity in HepG2 cells - 40 hour (AID 1224879); settings: CellTox Green fluorescence; series mostly up to 76.8 µM; further: nearly all actives have a fitted effect of over 40% in size; further: potency means the concentration at half of the fitted maximal effect
Summary of the method: as §3

## Cc1ccc(C(=O)O)o1
[1]
  Potency: inactive
[2]
  Potency: inactive
[3]
  Potency: inactive
[4]
  Potency: inactive
[5]
  Potency: inactive
[6]
  Potency: inactive
[7]
  Potency: inactive
[8]
  Potency: inactive
[9]
  Potency: inactive
[10]
  Potency: inactive
[11]
  Potency: inactive
[12]
  Potency: inactive
[13]
  Potency: inactive
[14]
  Potency: inactive
[15]
  Potency: inactive
[16]
  Potency: inactive
[17]
  Potency: inactive
[18]
  Potency: inactive

## O=C1N=C(O)CN1/N=C/c1ccc(-c2ccc([N+](=O)[O-])cc2)o1
[1]
  Potency: inactive
[2]
  Potency: inactive
[3]
  Potency: inactive
[4]
  Potency: inactive
[5]
  Potency: inactive
[6]
  Potency: inactive
[7]
  Potency: inactive
[8]
  Potency: inactive
[9]
  Potency: inactive
[10]
  Potency: inactive
[11]
  Potency: inactive
[12]
  Potency: inactive
[13]
  Potency: inactive
[14]
  Potency: inactive
[15]
  Potency: inactive
[16]
  Potency: inactive
[17]
  Potency: inactive

## Cc1cc(O)c2c(c1)C(=O)c1cc(O)cc(O)c1C2=O
[1]
  Potency: inactive
[2]
  Potency: inactive
[3]
  Potency: inactive
[4]
  Potency: inactive
[5]
  Potency: inactive
[6]
  Potency: inactive
[19]
  Potency: inactive
[7]
  Potency: inactive
[8]
  Potency: inactive
[9]
  Potency: inactive
[10]
  Potency: inactive
[11]
  Potency: inactive
[12]
  Potency: inactive
[14]
  Potency: inactive
[15]
  Potency: inactive
[16]
  Potency: inactive
[17]
  Potency: inactive

## OCCOCCOCCOCCO
[1]
  Potency: inactive
[2]
  Potency: inactive
[3]
  Potency: inactive
[4]
  Potency: inactive
[5]
  Potency: inactive
[6]
  Potency: inactive
[19]
  Potency: inactive
[7]
  Potency: inactive
[8]
  Potency: inactive
[9]
  Potency: inactive
[10]
  Potency: inactive
[11]
  Potency: inactive
[12]
  Potency: inactive
[13]
  Potency: inactive
[14]
  Potency: inactive
[15]
  Potency: inactive
[16]
  Potency: inactive
[17]
  Potency: inactive
[18]
  Potency: inactive

## NCCc1ccc(O)c(O)c1
[1]
  Potency: inactive
[2]
  Potency: inactive
[3]
  Potency: inactive
[5]
  Potency: inactive
[6]
  Potency: inactive
[19]
  Potency: inactive
[7]
  Potency: inactive
[8]
  Potency: inactive
[9]
  Potency: inactive
[10]
  Potency: inactive
[11]
  Potency: inactive
[12]
  Potency: inactive
[13]
  Potency: inactive
[14]
  Potency: inactive
[15]
  Potency: inactive
[16]
  Potency: inactive
[17]
  Potency: inactive
[18]
  Potency: 34.5 µM (active)

## Oc1c(Cl)cc(Cl)c(Cl)c1Cl
[2]
  Potency: inactive
[3]
  Potency: inactive
[4]
  Potency: inactive
[5]
  Potency: inactive
[6]
  Potency: inactive
[7]
  Potency: inactive
[8]
  Potency: inactive
[9]
  Potency: inactive
[10]
  Potency: inactive
[11]
  Potency: inactive
[12]
  Potency: inactive
[15]
  Potency: inactive
[16]
  Potency: inactive
[17]
  Potency: inactive
[18]
  Potency: inactive

## OC[C@@H](O)[C@H](O)[C@H](O)[C@@H](O)CO
[1]
  Potency: inactive
[2]
  Potency: inactive
[3]
  Potency: inactive
[5]
  Potency: inactive
[6]
  Potency: inactive
[19]
  Potency: inactive
[7]
  Potency: inactive
[8]
  Potency: inactive
[9]
  Potency: inactive
[10]
  Potency: inactive
[11]
  Potency: inactive
[12]
  Potency: inactive
[13]
  Potency: inactive
[14]
  Potency: inactive
[15]
  Potency: inactive
[17]
  Potency: inactive
[18]
  Potency: inactive

## CC(=O)CCc1ccccc1
[1]
  Potency: inactive
[2]
  Potency: inactive
[3]
  Potency: inactive
[4]
  Potency: inactive
[5]
  Potency: inactive
[6]
  Potency: inactive
[19]
  Potency: inactive
[7]
  Potency: inactive
[8]
  Potency: inactive
[9]
  Potency: inactive
[10]
  Potency: inactive
[11]
  Potency: inactive
[12]
  Potency: inactive
[13]
  Potency: inactive
[14]
  Potency: inactive
[15]
  Potency: inactive
[17]
  Potency: inactive
[18]
  Potency: inactive

## CC1(C)O[C@@H]2C[C@H]3[C@@H]4C[C@H](F)C5=CC(=O)CC[C@]5(C)[C@H]4[C@@H](O)C[C@]3(C)[C@]2(C(=O)CO)O1
[1]
  Potency: inactive
[2]
  Potency: inactive
[3]
  Potency: inactive
[4]
  Potency: 49 µM (active) and inactive
[5]
  Potency: inactive
[6]
  Potency: 49 µM (active) and inactive
[19]
  Potency: 43.6 µM (active) and inactive
[7]
  Potency: 17.4 µM (active) and 10.7 µM (active)
[8]
  Potency: inactive
[9]
  Potency: 38.9 µM (active) and inactive
[10]
  Potency: 43.6 µM (active) and inactive
[11]
  Potency: inactive
[12]
  Potency: inactive
[13]
  Potency: inactive
[14]
  Potency: inactive
[15]
  Potency: inactive
[16]
  Potency: 1.23 µM (active) and 2.68 µM (active)
[17]
  Potency: 49 µM (active) and inactive
[18]
  Potency: inactive

## CC(C)(CO)COC(=O)C(C)(C)CO
[1]
  Potency: inactive
[2]
  Potency: inactive
[3]
  Potency: inactive
[4]
  Potency: inactive
[5]
  Potency: inactive
[6]
  Potency: inactive
[7]
  Potency: inactive
[8]
  Potency: inactive
[9]
  Potency: inactive
[10]
  Potency: inactive
[11]
  Potency: inactive
[12]
  Potency: inactive
[13]
  Potency: inactive
[14]
  Potency: inactive
[15]
  Potency: inactive
[17]
  Potency: inactive
[18]
  Potency: inactive

## c1ccc2[nH]cnc2c1
[1]
  Potency: inactive
[2]
  Potency: inactive
[3]
  Potency: inactive
[5]
  Potency: inactive
[6]
  Potency: inactive
[7]
  Potency: inactive
[8]
  Potency: inactive
[9]
  Potency: inactive
[10]
  Potency: inactive
[11]
  Potency: inactive
[12]
  Potency: inactive
[13]
  Potency: inactive
[14]
  Potency: inactive
[15]
  Potency: inactive
[16]
  Potency: inactive
[17]
  Potency: inactive
[18]
  Potency: inactive

## CCOC(=O)C1OC1c1ccccc1 (stereo not drawn)
[2]
  Potency: inactive
[3]
  Potency: inactive
[4]
  Potency: inactive
[5]
  Potency: inactive
[6]
  Potency: inactive
[7]
  Potency: inactive
[8]
  Potency: inactive
[9]
  Potency: inactive
[10]
  Potency: inactive
[11]
  Potency: inactive
[12]
  Potency: inactive
[14]
  Potency: inactive
[15]
  Potency: inactive
[16]
  Potency: inactive
[17]
  Potency: inactive
[18]
  Potency: inactive
